Assay results as given in PubChem BioAssay (NCI).
Several values for one entry are separate records, joined by “and”; a condition that tells them apart may be missing. Identical values can stand only once. Compounds without any hit were thinned out: in the full panel of roughly 83,000, 20% have a hit.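 Activity criterion: percent growth below 10, measured after cells in 96-well plates were exposed to a single compound concentration for 48 hours.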 Activity calls are given as the source filed them.

Tested on: 786-0 renal
Assay: NCI-60 one-dose screen, 48 h (100 = growth as untreated, 0 = no growth, -100 = all killed)
Conditions: 10 µM unless noted

**Q.** With `CCOc1cccc(/C(N)=N/C(N)=N/c2nc3ccccc3s2)c1` as the compound, how does the growth read?
**A.** Its growth is 105% (inactive).

**Q.** `O=C(CCl)Nc1ccc(NC(=O)c2cc(Cl)ccc2O)c(Cl)c1` was tested. Which growth did it give?
**A.** The growth was 88% (inactive).

**Q.** Which growth does the source give for `Clc1ccc(CSc2nnc(-c3ccc(Cl)cc3)n2-c2ccccc2)cc1` here?
**A.** Its growth is 59.7% (inactive).

**Q.** Which growth does the source give for `CC(C)(C)OC(=O)NCc1ccc(CNc2c([N+](=O)[O-])cnc3ccccc23)cc1` here?
**A.** Its growth is 73.8% (inactive).

**Q.** `NS(=O)(=O)c1ccc(Nc2nc(N/N=C/c3ccc4c(c3)OCO4)nc(Nc3ccccc3)n2)cc1` was tested. Which growth did it give?
**A.** The growth was 61.1% (inactive).

**Q.** `Cc1cc(=O)oc2cc(OCCCOc3ccc(/C=C/C(=O)Nc4ccc(Br)cc4)cc3)ccc12` was tested. Which growth did it give?
**A.** The growth was 61.7% (inactive).

**Q.** `CNC(=O)c1cc(N2CCc3cc(NC(=O)Nc4ccc(N5CCOCC5)c(C(F)(F)F)c4)ccc32)ccn1` was tested. Which growth did it give?
**A.** Its growth is 27.3% (inactive).

Tested on: COLO 205 colon
Assay: as above
Conditions: 10 µM unless noted

**Q.** `Cc1ccc2c(n1)C(=O)C(Cl)=C(Nc1ccc(C#N)cc1)C2=O` was tested. Which growth did it give?
**A.** The growth was 79.6% (inactive).

**Q.** With `CC(C)(O)c1cncc(-c2ccc3ncc(C#N)c(N4CCc5cc(F)c(Cl)cc54)c3c2)c1` as the compound, how does the growth read?
**A.** The growth was 14.5% (inactive).

**Q.** Which growth does the source give for `O=c1c2ccccc2cc2n1CCN=C2c1ccccc1` here?
**A.** The growth was 103% (inactive).

**Q.** For `O=C(CN1CCN(c2cc(=O)[nH]c3ccc(F)cc23)CC1)N(c1ccccc1)c1ccccc1`, which growth is on record?
**A.** The growth was 115% (inactive).

**Q.** How did the growth turn out when `CCc1cc(OC(=O)N2CCC(N3CCCCC3)CC2)ccc1Nc1cc(-c2ccc(-n3cccn3)cc2)[nH]n1` was run?
**A.** The growth was 60.1% (inactive).

**Q.** With `CCCC/C(=C\c1ccc(O)c(O)c1)C(=O)NC(Cc1ccccc1)C(=O)C(=O)NCCc1ccc(OC)cc1` (stereo not drawn) as the compound, how does the growth read?
**A.** The growth was 110% (inactive).

**Q.** Which growth does the source give for `CN(C)c1ccc(-c2cc(-c3c[nH]c4ccccc34)nc(N)c2C#N)cc1` here?
**A.** Its growth is 22.1% (inactive).

**Q.** For `COc1cc(C(=O)c2cc(C(C)=O)c3ccc(C)cn23)cc(OC)c1OC`, which growth is on record?
**A.** The growth was 39.8% (inactive).

**Q.** For `CCOC(=O)c1ccccc1NC1=C(Cl)C(=O)c2nc(C)ccc2C1=O`, which growth is on record?
**A.** The growth was 120% (inactive).

**Q.** Which growth does the source give for `CN(C)S(=O)(=O)c1ccc(-c2nc(C(Cl)Cl)nc3cc(-c4ccccc4)nn23)cc1` here?
**A.** The growth was 69.5% (inactive).

**Q.** For `CN1CCN(c2ccc(Nc3nc(NCCCNS(=O)(=O)c4ccc(Cl)cc4)c4sccc4n3)cc2)CC1`, which growth is on record?
**A.** Its growth is -38.3% (active).

**Q.** For `O=C1[C@@H]2Cc3c([nH]c4ccccc34)[C@H](c3ccc(Cl)cc3)N2C(=O)CN1C1CCN(Cc2ccccc2)CC1`, which growth is on record?
**A.** The growth was 53.4% (inactive).

**Q.** `CN1CCN(CCNc2nc(-c3cccc(NS(=O)(=O)c4cccc5c(N(C)C)cccc45)c3)cs2)CC1` was tested. Which growth did it give?
**A.** Its growth is 85.6% (inactive).

**Q.** With `C#C[C@]1(O)CC[C@H]2[C@@H]3CC=C4c5sc(Nc6ncccc6C)nc5CC[C@]4(C)[C@H]3CC[C@@]21C` as the compound, how does the growth read?
**A.** Its growth is 34.8% (inactive).

**Q.** `CC(=O)N(O)CCCCCNC(=O)CCC(=O)N(O)CCCCCNC(=O)CCC(=O)N(O)CCCCCN(CCCCCCCCCC[P+](c1ccccc1)(c1ccccc1)c1ccccc1)CCCCCCCCCC[P+](c1ccccc1)(c1ccccc1)c1ccccc1` was tested. Which growth did it give?
**A.** The growth was -43.4% (active).

**Q.** For `O=C1Nc2ccccc2/C1=N\c1nnc(-c2ccccc2)o1`, which growth is on record?
**A.** The growth was 107% (inactive).

**Q.** Which growth does the source give for `CCCCCCCCCC(=O)NC(C)(C)C(=O)N1CCC[C@H]1C(=O)N[C@@H](CC(C)C)C(=O)N[C@@](C)(CC)C(=O)N[C@@H](CCC(N)=O)C(=O)N[C@H](CCC(N)=O)C(=O)NC(C)(C)C(=O)NC(C)(C)C(=O)N[C@@H](CCC(N)=O)C(=O)N[C@H](CC(C)C)C(=O)N[C@H](CO)CC(C)C` here?
**A.** The growth was -63% (active) and -63.6% (active).

**Q.** How did the growth turn out when `Fc1cccc(Cl)c1/C=N/Nc1nc(N/N=C/c2c(F)cccc2Cl)nc(N2CCCCC2)n1` was run?
**A.** The growth was -16.7% (active).

**Q.** Which growth does the source give for `Cc1ccc(/C(N)=N/C(N)=N/c2nc3ccccc3s2)cc1` here?
**A.** Its growth is 120% (inactive).

**Q.** With `CCc1cc2c(cc1Cl)nc1c(=O)[nH]c(=O)nc-1n2CCOCC(C)(C)C` as the compound, how does the growth read?
**A.** The growth was 58.2% (inactive).

**Q.** `Cc1csc(/N=C(N)/N=C(\N)c2cccc(Br)c2)n1` was tested. Which growth did it give?
**A.** The growth was 95.3% (inactive).

**Q.** Which growth does the source give for `Brc1cccc(-c2cc(-c3cnc4c(c3)OCCO4)n[nH]2)c1` here?
**A.** The growth was 34.9% (inactive).

**Q.** For `CN(C)CC(=O)Nc1nc(-c2cccc(NS(=O)(=O)c3cccc4c(N(C)C)cccc34)c2)cs1`, which growth is on record?
**A.** Its growth is 104% (inactive).

**Q.** How did the growth turn out when `O=C(/C=C/c1cc(Cl)ccc1Cl)Nc1ncc(Cc2ccc(Cl)cc2)s1` was run?
**A.** Its growth is -45.2% (active).

**Q.** How did the growth turn out when `Nc1ncc(-c2ccc3ncnc(NCc4ccccc4)c3c2)cn1` was run?
**A.** Its growth is 69.3% (inactive).

**Q.** Which growth does the source give for `Cc1ccc(-c2cc3nc(C(Cl)Cl)nc(-c4ccc(S(=O)(=O)N(C)C)cc4)n3n2)cc1` here?
**A.** The growth was 98.1% (inactive).
